About 83,000 compounds went through this panel and 20% of them were active in at least one assay; those are over-represented in the sample as a whole.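 Assay: single dose, 48 h. Readout: percent growth (0 = no net growth; negative = cell death). Active: <10.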 The source made the active and inactive calls.

The assay concerns HL-60(TB) leukemia. In words: NCI-60 one-dose screen, 48 h (100 = growth as untreated, 0 = no growth, -100 = all killed). The settings on record: 10 µM unless noted.
`CCCCCCCCCCC/C=C\C[C@H](O)C/C=C1/C(=O)C=C[C@@H]1C/C=C\CCCC(=O)OC`: the growth was -20% (active).

In the case of `NC1(C(=O)N[C@@H](CCO)c2ccc(Cl)cc2)CCN(c2ncnc3[nH]ccc23)CC1`, the growth was 60.7% (inactive).

With `CCN1C(=O)N(CC)C2C1NN=c1s/c(=C\c3ccccc3Br)c(=O)n12` (stereo unspecified), the growth is -40.7% (active).

In the case of `CCOC(=O)c1ccc(NC(=O)Nc2nccs2)cc1`, the growth was -50.1% (active).

For `O=c1[nH]nc(SC2CCCCC2)c(=O)[nH]1`, the growth is 108% (inactive).

With `CC(C)(C)n1cc(-c2ccnc(NCCNS(=O)(=O)c3cccc4ccccc34)c2)c(-c2cccc(O)c2)n1`, the growth was 71% (inactive).

For `OCC(O)COc1ccc(Cl)cc1Cl` (stereo unspecified), the growth is 103% (inactive).

Regarding `CN1C(=O)/C(=C/c2ccc(C(=O)Nc3ncc(Cc4cccc(C(F)(F)F)c4)s3)cc2)SC1=S`, the growth is 43.3% (inactive).

As for `Cc1ccc(NC(=O)Cn2nncc2CN2C(=O)CSC2=O)cc1C`, the growth is 95% (inactive).

`CN1CCN(Cc2ccc(NC(=O)c3cccc(C#Cc4c(N)ncc5ccc(F)cc45)c3)cc2C(F)(F)F)CC1`: the growth was -53.7% (active).

Consider `c1cnc2[nH]cc(-c3csc(-c4cn(CCCN5CCCCC5)c5ccccc45)n3)c2c1`, for which the growth is -2.66% (active).

As to `COc1cc(/C=C/C(=O)c2ccc(F)cc2)ccc1OCCCCOc1ccc(/C=C/C(=O)c2c(C)nc3ccccc3c2C)cc1OC`, the growth is 79.8% (inactive).

In the case of `CC(=O)c1nc2ccccc2n1CCNC(N)=O`, the growth was 80.5% (inactive).

Consider `CCOC(=O)c1ccc2c(c1)c1c(C)c3ccncc3c(C)c1n2C`, for which the growth was 3.93% (active).

For `COc1cnc2c(c1)C(=O)c1c-2n(CCCn2ccnc2)c(=O)c2cc(F)ccc12`, the growth is -44.5% (active).

As to `COC(=O)c1ccc2[nH]c(O)c(C(=Nc3ccc(N(C)C(=O)CN4CCN(C)CC4)cc3)c3ccc(N)cc3)c2c1`, the growth is 110% (inactive).

For the origin of these results see PubChem BioAssay (NCI).
